Screening results: PubChem BioAssay, National Center for Advancing Translational Sciences (NCATS)
MARV entry inh: Marburg virus entry inhibition; 1.8% of 300,000 active; AID 540276; Marburg virus pseudotyped entry inhibition, cell reporter; Potency, µM (highest dose often 37.8 µM), for the others: at the top dose activity change, negative = inhibition, actives largely listed as inhibitors; calls by dose curve; tested in HEK293 cells; also: potency is read from the fitted curve at half-maximal effect
FMDV antiviral: blocks foot and mouth disease virus; FMDV antiviral cell-based qHTS; Potency, µM (highest dose often 57.9 µM), for the others: top-dose activity change, negative = inhibition, usual class: inhibitors; 1.2% of 410,000 active; AID 1159524; calls by dose curve; tested in HEK293T cells; also: read-out not given here; potency is read from the fitted curve at half-maximal effect; nearly all actives have a fitted effect of over 45% in size
VACV Venus inh: inhibitors of vaccinia virus (Venus reporter). 0.46% of 330,000 active. Vaccinia virus Venus reporter expression, fluorescence. Potency, µM (titrated, usually from 36.5 µM), without a hit: at the top dose activity change, negative = inhibition, hits mostly inhibitors. AID 720580; calls by dose curve; tested in A549 cells; also: potency is read from the fitted curve at half-maximal effect; nearly all actives have a fitted effect of over 30% in size
Vaccinia mCherry: vaccinia inhibition (mCherry reporter) | Vaccinia virus mCherry reporter infection, fluorescence | Potency, µM (titrated, usually from 36.5 µM), for inactives: top-dose activity change, negative = inhibition, actives largely listed as inhibitors | 0.63% of 310,000 active | AID 720579; calls by dose curve; tested in A549 cells; also: potency is read from the fitted curve at half-maximal effect; nearly all actives have a fitted effect of over 35% in size
LASV entry inh: blocks Lassa virus binding to or entry into cells. Lassa virus pseudotype entry inhibition, cell reporter. 1.2% of 300,000 active. AID 540256. Potency, µM (doses to about 37.9 µM), for inactives: at the top dose activity change, negative = inhibition, usual class: inhibitors; calls by dose curve; tested in HEK293 cells; also: potency is read from the fitted curve at half-maximal effect; nearly all actives have a fitted effect of over 50% in size
HCMV inh: blocks human cytomegalovirus replication. HFF cells, HCMV-luciferase reporter, 72 h; active compounds read low. activity change, negative = inhibition, % at 57.5 µM. 4.5% of 410,000 active. AID 1259415; in the data active = activity change below about -60%; inconclusive = no clear call, values can overlap the other calls; inactive = above about -39%
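HFF cells seeded 16 h at 37C, treated with compounds, infected with luciferase-reporter HCMV at MOI 1 PFU/cell; luciferase read at 72 h post infection, normalized to buffer-only and Salinomycin controls.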
Numbers without * were called inactive; i = inactive; ? = inconclusive; / = not tested or not shown; [ ] = dose if it differs, or a comment. Compounds with a hit are over-represented: about 6.5% of the library has one in this group of screens. % is scaled to controls: 0 for no effect and ±100 for the full control effect.

SMILES	MARV entry inh	FMDV antiviral	VACV Venus inh	Vaccinia mCherry	LASV entry inh	HCMV inh
CC[n+]1c(C)sc2cc(C)ccc21	/	-23%	/	/	/	-39
COc1ccc(Oc2ncc3nc(-c4cccc(C#N)c4)c(=O)n(CCC#N)c3n2)cc1	/	-32%	/	/	/	/
COc1cc(OC)c2nc(-c3cc4c(c(OC)c3)OCCN(C(=O)CC3NC(=O)c5ccccc53)C4)cc(C)c2c1 (stereo not given)	/	-15%	-10%	-10%	/	/
O=C(CSc1nnc(-c2ccc(F)cc2)o1)Nc1ccc(S(=O)(=O)N2CCCC2)cc1	-7%	-13%	5%	-12%	2%	57
COC(=O)C1=C(C)N(Cc2ccccc2)C(=O)NC1c1cccc(F)c1 (stereo not given)	3%[14.2 µM]	/	/	/	/	/
CCc1ccc(C(O)c2ncc(-c3ccccc3Cl)[nH]2)cc1 (stereo not given)	/	63%	-4%	20%	/	-96*
COc1cc(NC(=O)c2cccs2)c(C(=O)OCC(=O)c2cc(C)n(-c3ccc(F)cc3)c2C)cc1OC	?	?	-6%	-1%	?	-22
Cc1ccc(OCC(=O)Nc2ccc3nn(-c4ccc(C)cc4)nc3c2)cc1	?	40%	9%	-4%	?	96
Cc1nn2c(NCc3ccccn3)c3c(nc2c1-c1ccccc1)CCC3	?	?	?	10µM*	?	-83*
Cc1ccccc1NC(=O)c1ccc(F)c(S(=O)(=O)NCC2CCCO2)c1 (stereo not given)	/	30%	/	/	/	28
CCC(=O)C1=C(c2ccccc2)N(C(=O)CC)n2c(nnc2C2CCCCC2)S1	/	-7%	-14%	-9%	2%[46.1 µM]	22
O=C(CNc1cccc(S(=O)(=O)N2CCCCC2)c1)Nc1cccc(F)c1	-29%	0%	-23%	-13%	-34%[46.1 µM]	?
COC(=O)c1c(NC(=O)c2ccccc2)sc(Cc2ccccc2)c1C	4%	4%	/	/	-7%	-62*
Cc1ccc(-n2nnnc2-c2cnn(-c3ccc(F)cc3)c2C(F)(F)F)cc1	?	?	/	/	15µM*	-70*
Cc1c(C(=O)NCc2ccc(Cl)c(Cl)c2)sc(=O)n1Cc1ccc(S(=O)(=O)N(C)C)cc1	/	22µM*	-18%	-6%	/	-16
CCCCOc1cccc(C(=O)Nc2ccc(NC(=O)c3cccs3)cc2)c1	?	13%	?	-14%	?	-89*
COc1cc(C(=O)c2ccc3c(c2)OCO3)cc(OC)c1OC	?	-6%	-15%	?	?	-83*
OCCN1CCN(c2ncnc3c2ncn3[C@H]2CN(Cc3cccc(C(F)(F)F)c3)C[C@@H](CO)O2)CC1	/	-1%	-8%	i	/	-62*
CCc1ccc(C(=O)NNc2ccc(C)c(Cl)c2)cc1	?	-1%	8%	?	?	-8
CC(=O)NC(NC(=S)Nc1ccc(C)cc1C)C(Cl)(Cl)Cl (stereo not given)	/	-9%	/	/	/	5
CC1CCN(C(CC(=O)c2ccccc2)C(=O)c2ccccc2)CC1 (stereo not given)	?	-17%	22%	-4%	?	-86*
O=C(CCN1C(=O)/C(=C/c2ccc(F)cc2)SC1=S)NNC(=O)c1ccncc1	/	19%	-11%	i	/	-21
COc1ccc(-c2noc(CCCC(=O)Nc3cccc(Cl)c3C)n2)cc1	?	?	-12%	-7%	?	-77*
CCOC(=O)c1cc2c(C)n(-c3ccc(OCC)cc3)c(C)c2ccc1=O	?	40µM*	-23%	?	?	?
COc1ccc(CC(=O)NCc2cccc(CNC(=O)Cc3ccc(OC)c(OC)c3)c2)cc1OC	/	-24%	/	/	/	17
SMILES	MARV entry inh	FMDV antiviral	VACV Venus inh	Vaccinia mCherry	LASV entry inh	HCMV inh
Cc1ccc(CSCCC(=O)NCc2ccc(F)cc2Cl)cc1	/	-2%	-7%	i	-15%[46.1 µM]	-32
CCOC(=O)C1=CCN(S(=O)(=O)c2ccc(Cl)cc2)C1c1cccc(Br)c1 (stereo not given)	/	/	/	/	/	-30
Cc1cc(=O)n2nc(N3CCCC(C(=O)NC4CCC(C)CC4)C3)sc2n1 (stereo not given)	-1%[46.1 µM]	3%	-6%	i	19%[46.1 µM]	-61*
CCCCCCc1cc2cc(S(=O)(=O)c3ccc(C)cc3)c(=O)oc2cc1O	12%	-22%	-21%	13%	14%	25
Cc1ccc(N(C(=O)c2snc(C(N)=O)c2N)C(C(=O)NC2CCCC2)c2ccco2)cc1 (stereo not given)	?	-15%	-23%	-15%	?	-71*
Cc1ccc2[nH]c(C(=O)N3CCc4c(cnc(C)c4CNC(=O)c4ccccc4F)C3)cc2c1	/	-6%	11%	1%	/	/
CCN(CC)S(=O)(=O)c1ccc(NC(=O)c2cc3ccc4cccnc4c3[nH]2)cc1	/	-25%	-4%	-4%	10%[46.1 µM]	?
NC(Cc1ccccc1)c1csc(NC(=O)Nc2ccccc2Oc2ccccc2)n1 (stereo not given)	/	-30%	?	?	/	?
Cc1n[nH]c(C)c1S(=O)(=O)N1CCCC(C(=O)N2CCN(c3ccc(Cl)cc3)CC2)C1 (stereo not given)	?	20µM*	?	?	?	-76*
CN(C)c1ccc(C=C2SC(=S)NC2=O)cc1	?	27%	96%	-9%	-21%[46.1 µM]	33
COC(C(=O)Nc1ccc(F)cc1)c1ccccc1 (stereo not given)	-20%	19%	-10%	-15%	0%	-13
Cc1cc2cc(CN(Cc3cccs3)C(=S)NCc3ccco3)c(=O)[nH]c2cc1C	14µM*	-29%	-19%	-28%	-28%	-1
COc1ccc2cc(C(=O)C3CCCN(Cc4cnc(N5CCOCC5)s4)C3)ccc2c1 (stereo not given)	?	-19%	-21%	?	-29%[46.1 µM]	-65*
COc1ccc(OCCSc2nc(C)nc3ccccc23)cc1	?	?	-16%	-10%	?	-65*
Cc1ccc(C(=O)COC(=O)c2ccc3c(c2)C(=O)N(c2cccc4ncccc24)C3=O)cc1	?	?	/	/	?	-94*
CCN(C(=O)COc1cc(=O)n(C)c2ccccc12)c1cccc(Cl)c1	1%	-29%	/	/	-6%	-90*
COc1ccc(C(=O)NCCN2Cc3ccccc3OC(c3ccsc3)C2)c(OC)n1 (stereo not given)	/	-10%	10%	-8%	/	/
CCCCC(=O)N1CCN(c2nc3ccc(Br)cc3s2)CC1	0%[46.1 µM]	-12%	-13%	-13%	?	-13
CS(=O)(=O)c1ccc(CNC(=O)C2(C(F)(F)F)CC(CCCO)CCCO2)cc1 (stereo not given)	/	0%	?	11µM*	/	-67*
COc1ccc(S(=O)(=O)N2CCOCC2)cc1NC(=O)CN1CCCC1	?	-11%	-10%	2%	23%	-9
CCOC(=O)c1cccn1C1C(=O)N(Cc2ccc(C(F)(F)F)cc2)c2ccc(OC)cc21 (stereo not given)	/	/	/	/	/	-9
CO[C@H]1[C@H](NC(=O)c2cccs2)c2ccccc2C12CCN(Cc1cccn1-c1cccnc1)CC2	/	-8%	-4%	-9%	/	/
